Results on 28 compounds are retold here after PubChem BioAssay (Tox21).

Each structure is given as a SMILES string. “And” between values parts separate entries of the source, which are not always exact repeats. Equal entries are not always repeated. Inconclusive results are not listed. The source holds several records for some structures; these can differ, active in one and inactive in another. The source made the active and inactive calls. Unless noted, calls follow the shape of the dose curve; as a rule, active = well fitted curve in the direction sought with a large enough effect in the repeat runs; inconclusive = weak or mixed curves; inactive = no such curve, though single readings can be large; an effect the other way counts as inactive or inconclusive.

The nature of assay [1]: A CellTox Green Cytotoxicity Assay to monitor cytotoxicity in HepG2 cells - 8 hour (AID 1224890). Also: nearly all actives have a fitted effect of over 45% in size. Also: potency is read from the fitted curve at half-maximal effect. Summed up: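 Real-time, homogeneous cytotoxicity readout: dead-cell DNA staining by CellTox Green in HepG2 monolayers, fluorescence measured at timed intervals up to 40 h of continuous compound exposure.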
Assay [2] is described as follows: qHTS assay to identify small molecule antagonists of the estrogen receptor alpha (ER-alpha) signaling pathway using the BG1 cell line in the presence of 0.1 nM 17-beta-estradiol - cell viability counter screen (AID 1259241). Also: nearly all actives have a fitted effect of over 40% in size. The method in brief:
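Measures cytotoxicity alongside the ER-alpha antagonist readout: VM7Luc4E2 cells, charcoal-stripped serum, 0.1 nM 17beta-estradiol final, 22 hr compound incubation at 37C, CellTiter-Fluor fluorescence.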

Assay [3] in a line: qHTS assay to identify small molecule antagonists of the androgen receptor (AR) signaling pathway using the MDA cell line in the presence of 0.5 nM R1881 - cell viability counter screen (AID 1259242). Also: nearly all actives have a fitted effect of over 45% in size. Also: potency is read from the fitted curve at half-maximal effect. Summed up:
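Cytotoxicity toward MDA-kb2 cells is measured by CellTiter-Fluor live-cell protease fluorescence after 16 hr compound exposure at 37C in the presence of 0.5 nM R1881 stimulator.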
(Quantitative high-throughput screening tests each substance at several concentrations.)

Assay [4] addresses Estrogen receptor (Homo sapiens) (UniProt P03372). The assay can be described thus: qHTS assay to identify small molecule antagonists of the estrogen receptor alpha (ER-alpha) signaling pathway using the BG1 cell line in the presence of 0.1 nM 17-beta-estradiol (AID 1259244). Also: nearly all actives have a fitted effect of over 50% in size. Also: potency is read from the fitted curve at half-maximal effect. The method in brief:
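After 5 days in hormone-depleted medium (charcoal-stripped serum, no phenol red), VM7Luc4E2 cells were seeded, incubated 24 h, then co-treated with compound and 0.1 nM (final) estradiol for 22 h before luminescence detection.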

A short description of assay [5]: qHTS assay to identify small molecule phospholipidosis (PLD) inducers (AID 1259344; active = well fitted curve in the direction sought with a large enough effect; an effect the other way counts as inactive or inconclusive; also: potency is read from the fitted curve at half-maximal effect). Summed up:
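Fluorescent phospholipid staining (LipidTOX Red) measured by automated microscopy in fixed HepG2 cells after 24 h treatment; nuclei counterstained with Hoechst 33342; amiodarone as reference inducer.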

The nature of assay [6]: qHTS assay to identify small molecule HDAC inhibitors (AID 1259364). Also: nearly all actives have a fitted effect of over 45% in size. Also: potency is read from the fitted curve at half-maximal effect. The method in brief:
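Homogeneous cell-based luminescent assay of endogenous class I/II HDAC activity; HCT-116 cells, 2 h compound exposure, 30 min HDAC-Glo development at RT.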

Assay [7] can be described thus: qHTS assay to identify small molecule HDAC inhibitors - cell viability counter screen (AID 1259365). Also: series mostly up to about 92 µM; nearly all actives have a fitted effect of over 50% in size. Summed up: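 Following a 2hr exposure of overnight-plated wild-type HCT-116 cells to DMSO-delivered compounds, CellTiter-Glo was added and luminescence recorded after 30min at room temperature.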
Assay [8] in a line: qHTS assay to identify small molecule antagonists of the sonic hedgehog signaling (Shh) pathway - cell viability counter screen (AID 1259367). Also: nearly all actives have a fitted effect of over 55% in size. Also: potency is read from the fitted curve at half-maximal effect. The method in brief:
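Using CellTiter-Fluor, viability of Gli1-Luc reporter 3T3 cells is read by fluorescence in the wells used for the Shh luciferase assay. Treatment lasts 23 hr with conditioned medium, then reagent 1 hr at 37C.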

Assay [9] in a line: qHTS assay to identify small molecule agonists of the sonic hedgehog signaling (Shh) pathway - cell viability counter screen (AID 1259366). Also: nearly all actives have a fitted effect of over 50% in size. Also: potency is read from the fitted curve at half-maximal effect. Summed up: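 After a 4hr attachment at 37C, NIH/3T3 cells bearing an integrated Gli1-driven luciferase reporter were dosed with compounds. Treatment lasted 24hr, with the final hour including CellTiter-Fluor for a fluorescence viability measurement.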
% is scaled to controls: 0 for no effect and ±100 for the full control effect.

Estrogen receptor (Homo sapiens), sequence (P03372 whole entry, looked up): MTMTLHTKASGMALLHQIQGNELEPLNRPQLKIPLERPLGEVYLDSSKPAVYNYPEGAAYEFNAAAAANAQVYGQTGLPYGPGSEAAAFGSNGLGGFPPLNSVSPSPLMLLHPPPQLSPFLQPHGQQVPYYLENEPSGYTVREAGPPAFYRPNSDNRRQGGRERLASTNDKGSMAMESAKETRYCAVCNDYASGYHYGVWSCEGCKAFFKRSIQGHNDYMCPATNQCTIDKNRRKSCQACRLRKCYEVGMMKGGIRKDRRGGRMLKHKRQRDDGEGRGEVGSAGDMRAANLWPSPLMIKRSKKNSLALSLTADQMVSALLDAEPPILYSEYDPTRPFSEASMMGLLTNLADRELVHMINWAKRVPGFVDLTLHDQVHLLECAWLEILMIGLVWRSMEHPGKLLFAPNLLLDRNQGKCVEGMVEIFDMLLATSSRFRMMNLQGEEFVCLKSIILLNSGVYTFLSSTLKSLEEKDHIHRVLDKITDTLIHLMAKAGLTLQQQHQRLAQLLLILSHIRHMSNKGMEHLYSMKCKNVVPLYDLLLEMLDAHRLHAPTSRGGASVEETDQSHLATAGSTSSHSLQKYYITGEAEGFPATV

Regarding `Cc1[nH]c(=O)c(C#N)cc1-c1ccncc1`, the Potency result in [1], in [2], in [3], in assay [4], in assay [5] and in assay [6] was “inactive” each time. The Potency result in [8] is “inactive”. Further, the compound was classed as inactive in assay [7].

For the compound `CCCCC(CC)COCC1CO1` (configuration not stated), the Potency result in [1], in assay [2], in [3], in assay [4], in assay [6] and in assay [8] was “inactive” each time. The compound was classed as inactive in [7].

For the compound `Nc1ccccc1N`, the Potency was 56.2 µM (active) in [1]; “inactive and 54.5 µM (active)” in assay [4]; 19.8 µM (active) in assay [6]. Also, the Potency result in [2], in assay [3], in assay [5] and in assay [8] was “inactive” each time. Further, in assay [7], the compound was called inactive.

As for `Cc1ncc[nH]1`, the Potency entry in assay [1], in assay [2], in assay [3], in assay [5], in [6] and in [9] was “inactive” throughout. The Potency result in [8] was “inactive”. Besides, the outcome in [7] was inactive.

Consider `CC1=CC2C3CC(C=C3C)C2C1` (configuration not stated), for which the Potency entry in assay [1] is “inactive and 38.9 µM (active)”. Moreover, the Potency entry in assay [2], in assay [3], in assay [4], in assay [6] and in [8] was “inactive” in each case. Besides, the result in assay [7] was inactive.

With `O=C(OCc1ccccc1)c1ccccc1O`, the Potency result in assay [1], in assay [2], in assay [3], in assay [4], in [9] and in [8] was “inactive” each time. Further, in assay [6], the Potency was 24.2 µM (active) and 24.3 µM (active). In assay [7], the compound was classed as inactive.

`CN(C)c1nc(N(C)C)nc(N(C)C)n1`: the Potency entry in assay [1], in [2], in assay [3], in assay [5], in assay [6] and in assay [8] was “inactive” each time. In addition, in [7], the call was inactive.

Take `CC(C)CC(C)(O)C#CC(C)(O)CC(C)C` (configuration not stated): the Potency entry in assay [1], in assay [2], in assay [3] and in assay [6] was “inactive” each time. Also, the outcome in assay [7] was inactive. In addition, the Potency in assay [9] is 13.4 µM (active) and inactive; in assay [8], 30 µM (active) and inactive.

With `Cc1ccc(C(=O)c2cc(O)c(O)c([N+](=O)[O-])c2)cc1`, the Potency entry in assay [1], in [2], in [6] and in [9] was “inactive” throughout. The Potency in [3] is 54.5 µM (active); in assay [8], 54.5 µM (active) and inactive. Further, in [5], the PLD induction was 0.47% [at 7.66 µM] (inactive). Moreover, in assay [7], the outcome was inactive.

For the compound `CC(=O)c1ccccn1`, the Potency entry in [1], in assay [2], in assay [3], in [6], in assay [9] and in assay [8] was “inactive” each time. Also, the call in [7] was inactive.

Consider `CCCCCCCCCC(=O)OC`, for which the Potency entry in assay [1], in assay [2], in [3], in [6], in assay [9] and in assay [8] was “inactive” each time. Besides, in assay [7], the compound was called inactive.

On to `OC[C@H]1O[C@@H]2O[C@H]3[C@H](O)[C@@H](O)[C@@H](O[C@H]4[C@H](O)[C@@H](O)[C@@H](O[C@H]5[C@H](O)[C@@H](O)[C@@H](O[C@H]6[C@H](O)[C@@H](O)[C@@H](O[C@H]7[C@H](O)[C@@H](O)[C@@H](O[C@H]8[C@H](O)[C@@H](O)[C@@H](O[C@H]1[C@H](O)[C@H]2O)O[C@@H]8CO)O[C@@H]7CO)O[C@@H]6CO)O[C@@H]5CO)O[C@@H]4CO)O[C@@H]3CO`, for which the Potency result in assay [1], in assay [2], in [3], in assay [5], in assay [6] and in [9] was “inactive” throughout. In addition, the Potency entry in [8] is “inactive”. Besides, in assay [7], the compound was called inactive.

Take `CC(C)Oc1ccc2c(=O)c(-c3ccccc3)coc2c1`: the Potency entry in assay [1], in [2], in assay [3], in assay [5] and in assay [8] was “inactive” each time. In addition, in assay [6], the Potency was 2.37 µM (active). Besides, in [7], the compound was called inactive.

In the case of `O=C=Nc1ccc(Cc2ccc(N=C=O)cc2)cc1`, the Potency result in assay [1], in [2], in [3], in assay [6], in assay [9] and in [8] was “inactive” each time. For the same compound, in [7], the call was inactive.

As for `O=c1oc(=O)c2cc3c(=O)oc(=O)c3cc12`, the Potency entry in assay [1], in assay [2], in [3], in assay [6], in assay [9] and in assay [8] was “inactive” each time. In addition, in [7], the call was inactive.

As to `CCC(C)c1ccccc1O` (configuration not stated), the Potency entry in assay [1], in assay [2], in assay [3], in [6], in assay [9] and in [8] was “inactive” throughout. For the same compound, in assay [7], the call was inactive.

Consider `O=C(Nc1ccc([N+](=O)[O-])cc1Cl)c1cc(Cl)ccc1O`, for which the Potency result in [1] and in [5] was “inactive” each time. The Potency in assay [3] is 2.17 µM (active) and 1.46 µM (active); in [4], 2.43 µM (active) and 1.64 µM (active); in assay [6] it was 969 nM (active) and 580 nM (active); in assay [8] it was 30.6 µM (active). In assay [7], the compound was called inactive. Further, the viability change, negative = cytotoxic in [8] was -21.1% [at 19 µM] (inactive).

Take `Cc1cc2nc3c(=O)[nH]c(=O)nc-3n(C[C@H](O)[C@H](O)[C@H](O)CO)c2cc1C`: the Potency in assay [1] is 43.2 µM (active) and 40.5 µM (active) and 11.7 µM (active). Moreover, the Potency result in assay [5] and in assay [6] was “inactive” in each case. For the same compound, in assay [7], the compound was called inactive.

Take `NC=O`: the Potency result in assay [1], in assay [2], in assay [3], in [6] and in [8] was “inactive” in each case. Moreover, in [7], the call was inactive.

Regarding `O=CCc1ccccc1`, the Potency result in assay [1], in [2], in assay [3], in assay [6] and in assay [8] was “inactive” each time. In [7], the outcome was inactive.

Turning to `C[Si](C)(C)O[Si](C)(C)C`, the Potency result in assay [1], in assay [2], in [3], in assay [5], in assay [6] and in [8] was “inactive” in each case. Further, the compound was called inactive in assay [7].

Consider `O=C(c1ccc(OCCN2CCCCC2)cc1)c1c(-c2ccc(O)cc2)sc2cc(O)ccc12`, for which the Potency entry in [1], in [5] and in assay [6] was “inactive” each time. Also, the Potency in assay [3] is 61.2 µM (active) and inactive; in assay [8] it was 24.4 µM (active) and 30.6 µM (active). The call in assay [7] was inactive.

For the compound `CCOC(=O)C(C#N)=C(c1ccccc1)c1ccccc1`, the Potency result in assay [1], in assay [2], in assay [3], in assay [5], in assay [6] and in [9] was “inactive” each time. For the same compound, the Potency entry in assay [8] is “inactive”. In addition, the result in assay [7] was inactive.

`O=C(c1ccccc1)c1ccccc1O`: the Potency result in assay [1], in assay [2], in assay [3], in assay [6] and in assay [8] was “inactive” in each case. In addition, the compound was classed as inactive in assay [7].

In the case of `NNc1ccc(C(=O)O)cc1`, the Potency result in [1], in [2], in assay [3] and in assay [8] was “inactive” throughout. In addition, the Potency in assay [6] was 2.47 µM (active) and 6.93 µM (active). Besides, the result in assay [7] was inactive.

Regarding `CCCCc1oc2ccccc2c1C(=O)c1cc(I)c(OCCN(CC)CC)c(I)c1`, the Potency entry in assay [2], in [4], in [6] and in assay [8] was “inactive” in each case. For the same compound, the PLD induction in assay [5] was -0.301% [at 7.66 µM] (inactive). The results for the Potency in assay [5] and in assay [9] were 10 µM (active) and 43.6 µM (active), respectively. In addition, the result in [7] was inactive.

For `Clc1nc(Cl)c(Cl)c(Cl)c1Cl`, the Potency entry in assay [1], in assay [2], in [3], in assay [6], in [9] and in assay [8] was “inactive” each time. In addition, the outcome in assay [7] was inactive.

As for `COc1c(Cl)c(Cl)c(Cl)c(Cl)c1Cl`, the Potency result in [1], in assay [2], in assay [3], in assay [6], in [9] and in [8] was “inactive” each time. Also, the result in assay [7] was inactive.
